Results as given in ChEMBL document CHEMBL1961873, “Compounds: GSK PKIS; Assays: Nanosyn kinase panel” (2012).

Columns and labels:
[1] = target: T1, Inhibitor of nuclear factor kappa-B kinase subunit epsilon (Homo sapiens) (UniProt Q14164); conditions: at 1 µM;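 also: reported values are averaged percent inhibition figures against human IKKε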
T1 sequence (whole entry): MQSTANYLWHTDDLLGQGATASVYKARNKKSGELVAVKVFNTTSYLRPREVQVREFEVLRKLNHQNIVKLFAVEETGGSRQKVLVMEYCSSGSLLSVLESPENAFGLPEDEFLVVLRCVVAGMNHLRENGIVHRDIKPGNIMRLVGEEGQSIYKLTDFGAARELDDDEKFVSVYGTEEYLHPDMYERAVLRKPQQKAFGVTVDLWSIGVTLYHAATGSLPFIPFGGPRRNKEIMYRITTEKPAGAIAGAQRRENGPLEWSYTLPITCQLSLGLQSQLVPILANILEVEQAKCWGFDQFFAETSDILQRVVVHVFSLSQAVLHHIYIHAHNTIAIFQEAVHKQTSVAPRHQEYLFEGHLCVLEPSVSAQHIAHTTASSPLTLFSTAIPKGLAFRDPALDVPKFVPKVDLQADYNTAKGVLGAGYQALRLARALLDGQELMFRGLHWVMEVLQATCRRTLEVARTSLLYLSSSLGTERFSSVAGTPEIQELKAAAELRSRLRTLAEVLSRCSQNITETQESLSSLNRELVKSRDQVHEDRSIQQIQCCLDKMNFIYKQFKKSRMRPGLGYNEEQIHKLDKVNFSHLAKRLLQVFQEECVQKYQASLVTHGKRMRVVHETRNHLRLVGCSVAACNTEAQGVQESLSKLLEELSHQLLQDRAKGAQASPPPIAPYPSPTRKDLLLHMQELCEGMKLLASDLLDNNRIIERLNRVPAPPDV

[2] = target: T2, Serine/threonine-protein kinase Nek1 (Homo sapiens) (UniProt Q96PY6); conditions: at 0.1 µM
T2 sequence (whole entry): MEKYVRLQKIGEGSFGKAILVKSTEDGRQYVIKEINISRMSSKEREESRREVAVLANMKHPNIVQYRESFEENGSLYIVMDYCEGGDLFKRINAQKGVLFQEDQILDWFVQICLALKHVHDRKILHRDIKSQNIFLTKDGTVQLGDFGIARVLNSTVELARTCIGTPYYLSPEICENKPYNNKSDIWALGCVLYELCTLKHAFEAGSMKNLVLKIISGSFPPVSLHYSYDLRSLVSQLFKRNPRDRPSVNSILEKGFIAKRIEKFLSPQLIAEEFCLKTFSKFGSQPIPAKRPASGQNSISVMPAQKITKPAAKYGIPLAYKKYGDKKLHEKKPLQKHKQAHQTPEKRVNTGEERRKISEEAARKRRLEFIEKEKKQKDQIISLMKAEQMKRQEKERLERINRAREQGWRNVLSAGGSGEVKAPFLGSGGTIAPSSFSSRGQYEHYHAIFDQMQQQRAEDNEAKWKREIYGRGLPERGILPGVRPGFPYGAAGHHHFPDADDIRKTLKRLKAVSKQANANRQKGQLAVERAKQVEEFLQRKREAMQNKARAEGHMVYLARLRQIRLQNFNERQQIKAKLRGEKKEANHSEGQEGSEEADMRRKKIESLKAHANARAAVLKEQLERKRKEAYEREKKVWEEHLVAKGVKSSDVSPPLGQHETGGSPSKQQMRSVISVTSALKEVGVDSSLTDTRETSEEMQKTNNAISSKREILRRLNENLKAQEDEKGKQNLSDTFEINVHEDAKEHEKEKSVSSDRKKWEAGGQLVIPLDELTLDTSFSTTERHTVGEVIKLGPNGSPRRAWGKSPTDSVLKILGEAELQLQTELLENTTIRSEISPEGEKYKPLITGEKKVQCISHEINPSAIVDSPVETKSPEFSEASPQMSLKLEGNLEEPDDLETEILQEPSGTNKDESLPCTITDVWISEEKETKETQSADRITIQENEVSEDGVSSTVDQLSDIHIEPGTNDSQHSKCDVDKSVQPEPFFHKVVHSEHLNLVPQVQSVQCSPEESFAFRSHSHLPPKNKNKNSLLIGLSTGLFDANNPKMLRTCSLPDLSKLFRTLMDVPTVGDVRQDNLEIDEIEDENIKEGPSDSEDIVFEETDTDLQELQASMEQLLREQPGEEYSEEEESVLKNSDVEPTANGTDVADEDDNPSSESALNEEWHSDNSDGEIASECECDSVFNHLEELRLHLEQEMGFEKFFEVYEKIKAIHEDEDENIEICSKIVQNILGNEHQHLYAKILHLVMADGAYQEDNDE

[3] = target: T2, Serine/threonine-protein kinase Nek1 (Homo sapiens); conditions: at 1 µM
[4] = target: T3, Serine/threonine-protein kinase Nek2 (Homo sapiens) (UniProt P51955); conditions: at 0.1 µM
T3 sequence (whole entry): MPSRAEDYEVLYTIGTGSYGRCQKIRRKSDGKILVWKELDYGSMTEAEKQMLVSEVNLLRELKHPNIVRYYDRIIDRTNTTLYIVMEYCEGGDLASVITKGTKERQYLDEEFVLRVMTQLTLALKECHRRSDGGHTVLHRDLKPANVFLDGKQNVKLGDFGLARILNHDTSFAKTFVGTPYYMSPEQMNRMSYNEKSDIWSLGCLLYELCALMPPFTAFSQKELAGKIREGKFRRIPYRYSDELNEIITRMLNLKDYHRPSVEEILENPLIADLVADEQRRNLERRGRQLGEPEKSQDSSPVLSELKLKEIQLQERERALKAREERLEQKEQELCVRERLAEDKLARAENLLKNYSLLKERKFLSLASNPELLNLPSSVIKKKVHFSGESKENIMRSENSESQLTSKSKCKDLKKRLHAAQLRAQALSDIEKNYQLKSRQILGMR

[5] = target: T3, Serine/threonine-protein kinase Nek2 (Homo sapiens); conditions: at 1 µM
[6] = target: Serine/threonine-protein kinase Nek6 (Homo sapiens) (UniProt Q9HC98); conditions: at 0.1 µM
[7] = target: Serine/threonine-protein kinase Nek6 (Homo sapiens) (UniProt Q9HC98); conditions: at 1 µM
[8] = target: Serine/threonine-protein kinase Nek7 (Homo sapiens) (UniProt Q8TDX7); conditions: at 0.1 µM
[9] = target: Serine/threonine-protein kinase Nek7 (Homo sapiens) (UniProt Q8TDX7); conditions: at 1 µM
[10] = target: T4, Serine/threonine-protein kinase Nek9 (Homo sapiens) (UniProt Q8TD19); conditions: at 0.1 µM
T4 sequence (whole entry): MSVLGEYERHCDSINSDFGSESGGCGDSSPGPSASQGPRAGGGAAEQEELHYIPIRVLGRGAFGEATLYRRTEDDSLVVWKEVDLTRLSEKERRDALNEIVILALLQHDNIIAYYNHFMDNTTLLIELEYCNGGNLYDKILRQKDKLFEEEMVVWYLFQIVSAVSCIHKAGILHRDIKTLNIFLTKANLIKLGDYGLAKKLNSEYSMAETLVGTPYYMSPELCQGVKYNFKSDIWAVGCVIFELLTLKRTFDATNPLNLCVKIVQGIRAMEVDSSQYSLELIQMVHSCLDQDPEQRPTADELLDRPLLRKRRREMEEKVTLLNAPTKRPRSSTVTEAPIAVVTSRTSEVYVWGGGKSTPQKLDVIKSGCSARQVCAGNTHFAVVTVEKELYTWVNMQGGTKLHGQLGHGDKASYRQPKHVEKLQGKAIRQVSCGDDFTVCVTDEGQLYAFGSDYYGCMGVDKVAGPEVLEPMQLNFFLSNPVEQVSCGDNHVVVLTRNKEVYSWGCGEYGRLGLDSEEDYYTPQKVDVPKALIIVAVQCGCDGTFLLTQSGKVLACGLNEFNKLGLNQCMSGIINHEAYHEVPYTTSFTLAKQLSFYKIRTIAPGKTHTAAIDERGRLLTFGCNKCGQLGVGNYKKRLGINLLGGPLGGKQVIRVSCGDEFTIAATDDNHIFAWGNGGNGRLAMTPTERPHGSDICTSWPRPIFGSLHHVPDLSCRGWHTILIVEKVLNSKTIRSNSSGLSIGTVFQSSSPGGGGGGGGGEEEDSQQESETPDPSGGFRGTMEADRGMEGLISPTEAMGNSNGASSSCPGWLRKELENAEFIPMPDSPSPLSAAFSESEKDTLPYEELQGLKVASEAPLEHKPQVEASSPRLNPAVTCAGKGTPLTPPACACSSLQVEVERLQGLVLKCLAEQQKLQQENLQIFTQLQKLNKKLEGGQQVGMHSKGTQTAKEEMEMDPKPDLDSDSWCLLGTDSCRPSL

[11] = target: T4, Serine/threonine-protein kinase Nek9 (Homo sapiens); conditions: at 1 µM
[12] = target: Serine/threonine-protein kinase PLK1 (Homo sapiens) (UniProt P53350); conditions: at 0.1 µM
[13] = target: Serine/threonine-protein kinase PLK1 (Homo sapiens) (UniProt P53350); conditions: at 1 µM
[14] = target: T5, Dual specificity protein kinase TTK (Homo sapiens) (UniProt P33981); conditions: at 0.1 µM
T5 sequence (whole entry): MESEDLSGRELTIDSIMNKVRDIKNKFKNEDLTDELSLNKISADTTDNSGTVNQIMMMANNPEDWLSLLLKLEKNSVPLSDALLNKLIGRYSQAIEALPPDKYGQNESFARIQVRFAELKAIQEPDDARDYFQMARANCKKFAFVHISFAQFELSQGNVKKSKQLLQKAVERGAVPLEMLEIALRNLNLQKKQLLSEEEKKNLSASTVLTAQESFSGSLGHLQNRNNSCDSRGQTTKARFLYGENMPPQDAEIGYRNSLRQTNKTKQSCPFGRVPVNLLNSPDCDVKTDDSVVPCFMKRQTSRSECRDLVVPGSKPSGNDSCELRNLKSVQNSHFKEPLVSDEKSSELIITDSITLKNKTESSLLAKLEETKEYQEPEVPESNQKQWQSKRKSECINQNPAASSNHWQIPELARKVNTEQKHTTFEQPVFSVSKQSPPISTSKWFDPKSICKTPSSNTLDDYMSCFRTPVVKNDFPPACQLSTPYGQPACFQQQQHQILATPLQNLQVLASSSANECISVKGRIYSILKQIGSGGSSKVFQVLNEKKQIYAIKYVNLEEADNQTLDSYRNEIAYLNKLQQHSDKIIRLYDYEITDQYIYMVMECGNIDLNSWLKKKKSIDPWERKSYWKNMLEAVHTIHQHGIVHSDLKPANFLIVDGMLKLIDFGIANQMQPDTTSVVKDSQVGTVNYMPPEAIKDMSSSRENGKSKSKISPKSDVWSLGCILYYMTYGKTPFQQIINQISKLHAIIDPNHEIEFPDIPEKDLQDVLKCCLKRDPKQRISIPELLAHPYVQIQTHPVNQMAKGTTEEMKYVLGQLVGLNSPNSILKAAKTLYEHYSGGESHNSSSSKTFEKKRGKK

[15] = tested on: T6, Receptor-type tyrosine-protein kinase FLT3 (Homo sapiens), P36888 [D835Y]; conditions: at 1 µM
T6 sequence (whole entry): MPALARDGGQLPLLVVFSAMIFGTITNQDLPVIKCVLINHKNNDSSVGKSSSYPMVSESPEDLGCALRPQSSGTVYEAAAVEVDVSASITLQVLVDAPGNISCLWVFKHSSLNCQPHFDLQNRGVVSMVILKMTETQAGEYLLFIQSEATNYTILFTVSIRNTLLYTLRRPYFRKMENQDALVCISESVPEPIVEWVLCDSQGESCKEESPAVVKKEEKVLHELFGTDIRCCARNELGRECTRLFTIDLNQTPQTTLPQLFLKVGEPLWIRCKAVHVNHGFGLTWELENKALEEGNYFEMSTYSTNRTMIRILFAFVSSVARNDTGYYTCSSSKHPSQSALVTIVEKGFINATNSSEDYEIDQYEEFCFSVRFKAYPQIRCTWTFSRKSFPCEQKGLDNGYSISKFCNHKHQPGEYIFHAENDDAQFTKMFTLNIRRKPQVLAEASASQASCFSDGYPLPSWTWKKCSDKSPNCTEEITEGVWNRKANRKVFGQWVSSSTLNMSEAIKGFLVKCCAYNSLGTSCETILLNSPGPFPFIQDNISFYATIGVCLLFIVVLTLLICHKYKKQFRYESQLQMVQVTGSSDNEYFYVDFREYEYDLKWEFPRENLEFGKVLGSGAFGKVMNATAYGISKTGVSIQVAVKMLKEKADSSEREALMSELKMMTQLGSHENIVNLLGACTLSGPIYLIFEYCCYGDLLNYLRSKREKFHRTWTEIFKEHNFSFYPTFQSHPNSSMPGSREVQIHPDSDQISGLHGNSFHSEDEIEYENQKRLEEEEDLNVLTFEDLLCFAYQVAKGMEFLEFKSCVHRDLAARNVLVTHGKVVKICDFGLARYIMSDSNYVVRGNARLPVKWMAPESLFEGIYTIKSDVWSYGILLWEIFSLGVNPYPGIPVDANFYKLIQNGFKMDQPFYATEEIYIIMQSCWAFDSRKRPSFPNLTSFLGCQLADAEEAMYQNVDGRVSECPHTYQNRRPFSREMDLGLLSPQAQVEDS

[16] = target: Vascular endothelial growth factor receptor 3 (Homo sapiens) (UniProt P35916); conditions: at 0.1 µM
[17] = target: Vascular endothelial growth factor receptor 3 (Homo sapiens) (UniProt P35916); conditions: at 1 µM
[18] = target: Macrophage colony-stimulating factor 1 receptor (Homo sapiens) (UniProt P07333); conditions: at 0.1 µM
[19] = target: Macrophage colony-stimulating factor 1 receptor (Homo sapiens) (UniProt P07333); conditions: at 1 µM
[20] = target: Tyrosine-protein kinase Fyn (Homo sapiens) (UniProt P06241); conditions: at 0.1 µM
Tyrosine-protein kinase Fyn (Homo sapiens), sequence (P06241 2-537 limits assumed): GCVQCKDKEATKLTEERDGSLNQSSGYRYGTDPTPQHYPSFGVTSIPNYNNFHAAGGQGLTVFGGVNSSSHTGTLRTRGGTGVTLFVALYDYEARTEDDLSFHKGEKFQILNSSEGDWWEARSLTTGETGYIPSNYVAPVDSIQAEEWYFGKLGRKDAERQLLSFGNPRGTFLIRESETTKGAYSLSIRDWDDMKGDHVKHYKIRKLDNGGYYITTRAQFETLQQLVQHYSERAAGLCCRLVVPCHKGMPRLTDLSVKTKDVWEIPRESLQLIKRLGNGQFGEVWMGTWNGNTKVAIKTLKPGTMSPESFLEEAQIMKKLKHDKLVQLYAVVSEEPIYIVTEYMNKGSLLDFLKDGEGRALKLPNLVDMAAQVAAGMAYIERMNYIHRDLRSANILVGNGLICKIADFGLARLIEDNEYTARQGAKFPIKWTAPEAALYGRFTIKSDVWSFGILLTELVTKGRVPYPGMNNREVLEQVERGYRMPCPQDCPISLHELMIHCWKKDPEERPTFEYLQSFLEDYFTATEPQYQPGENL

Vascular endothelial growth factor receptor 3 (Homo sapiens), sequence (P35916 whole entry): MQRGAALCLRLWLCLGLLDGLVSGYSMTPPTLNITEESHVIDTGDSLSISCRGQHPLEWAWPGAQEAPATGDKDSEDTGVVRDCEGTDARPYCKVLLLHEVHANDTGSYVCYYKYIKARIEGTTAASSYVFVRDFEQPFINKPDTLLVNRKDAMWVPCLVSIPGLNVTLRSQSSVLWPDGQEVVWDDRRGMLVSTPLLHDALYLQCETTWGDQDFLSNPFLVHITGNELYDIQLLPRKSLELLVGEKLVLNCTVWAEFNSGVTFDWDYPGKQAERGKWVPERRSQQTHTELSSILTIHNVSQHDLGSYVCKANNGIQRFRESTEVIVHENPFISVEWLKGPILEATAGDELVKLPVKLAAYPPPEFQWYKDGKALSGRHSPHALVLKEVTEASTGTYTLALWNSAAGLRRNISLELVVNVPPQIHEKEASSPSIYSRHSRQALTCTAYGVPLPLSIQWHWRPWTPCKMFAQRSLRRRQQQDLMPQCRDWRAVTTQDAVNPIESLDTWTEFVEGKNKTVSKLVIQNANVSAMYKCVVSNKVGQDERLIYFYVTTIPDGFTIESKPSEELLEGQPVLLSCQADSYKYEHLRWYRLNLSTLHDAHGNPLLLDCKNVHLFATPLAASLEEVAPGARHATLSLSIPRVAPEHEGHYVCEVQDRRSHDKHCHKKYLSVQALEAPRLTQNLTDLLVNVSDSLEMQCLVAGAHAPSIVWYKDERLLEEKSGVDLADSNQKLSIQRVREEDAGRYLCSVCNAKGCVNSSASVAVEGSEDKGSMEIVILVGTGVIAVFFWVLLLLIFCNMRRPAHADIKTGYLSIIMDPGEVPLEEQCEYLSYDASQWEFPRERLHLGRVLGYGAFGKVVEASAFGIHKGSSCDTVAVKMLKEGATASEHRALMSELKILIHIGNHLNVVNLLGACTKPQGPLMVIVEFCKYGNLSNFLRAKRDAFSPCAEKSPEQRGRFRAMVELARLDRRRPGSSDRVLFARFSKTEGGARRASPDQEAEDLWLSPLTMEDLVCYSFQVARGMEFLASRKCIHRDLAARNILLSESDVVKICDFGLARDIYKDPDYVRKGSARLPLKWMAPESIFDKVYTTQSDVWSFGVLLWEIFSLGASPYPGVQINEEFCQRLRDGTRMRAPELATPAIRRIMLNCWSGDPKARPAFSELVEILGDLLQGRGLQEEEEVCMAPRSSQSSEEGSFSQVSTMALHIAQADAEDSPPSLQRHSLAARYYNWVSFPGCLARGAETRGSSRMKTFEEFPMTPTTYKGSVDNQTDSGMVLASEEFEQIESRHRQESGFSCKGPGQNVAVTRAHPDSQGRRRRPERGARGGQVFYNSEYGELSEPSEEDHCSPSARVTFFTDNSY
Macrophage colony-stimulating factor 1 receptor (Homo sapiens), sequence (P07333 whole entry): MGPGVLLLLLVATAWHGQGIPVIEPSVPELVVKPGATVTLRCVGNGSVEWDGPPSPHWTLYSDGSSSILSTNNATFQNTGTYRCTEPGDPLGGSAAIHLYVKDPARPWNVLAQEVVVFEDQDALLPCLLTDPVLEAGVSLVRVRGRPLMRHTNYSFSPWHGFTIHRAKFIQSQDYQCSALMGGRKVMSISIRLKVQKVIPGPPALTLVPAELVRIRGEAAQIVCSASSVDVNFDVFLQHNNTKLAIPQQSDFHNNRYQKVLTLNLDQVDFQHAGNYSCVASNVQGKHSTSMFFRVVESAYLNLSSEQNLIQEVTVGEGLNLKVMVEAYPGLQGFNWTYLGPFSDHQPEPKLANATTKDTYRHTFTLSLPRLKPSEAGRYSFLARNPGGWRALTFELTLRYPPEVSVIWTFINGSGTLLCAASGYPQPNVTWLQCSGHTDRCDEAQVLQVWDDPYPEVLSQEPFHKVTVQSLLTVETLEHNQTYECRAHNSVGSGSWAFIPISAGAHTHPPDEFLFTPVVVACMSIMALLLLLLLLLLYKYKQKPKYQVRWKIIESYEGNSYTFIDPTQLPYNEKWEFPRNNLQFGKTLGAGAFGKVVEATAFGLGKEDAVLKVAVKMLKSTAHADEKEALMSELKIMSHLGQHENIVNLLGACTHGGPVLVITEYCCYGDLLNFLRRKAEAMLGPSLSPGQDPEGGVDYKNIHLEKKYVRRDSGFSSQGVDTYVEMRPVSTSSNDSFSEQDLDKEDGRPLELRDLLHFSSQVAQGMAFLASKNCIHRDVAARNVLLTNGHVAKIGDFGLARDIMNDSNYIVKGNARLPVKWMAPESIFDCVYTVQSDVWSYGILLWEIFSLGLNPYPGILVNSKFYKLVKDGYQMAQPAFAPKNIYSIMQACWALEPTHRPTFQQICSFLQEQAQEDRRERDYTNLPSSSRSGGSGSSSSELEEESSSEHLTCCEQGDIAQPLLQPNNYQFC
Serine/threonine-protein kinase Nek6 (Homo sapiens), sequence (Q9HC98 whole entry): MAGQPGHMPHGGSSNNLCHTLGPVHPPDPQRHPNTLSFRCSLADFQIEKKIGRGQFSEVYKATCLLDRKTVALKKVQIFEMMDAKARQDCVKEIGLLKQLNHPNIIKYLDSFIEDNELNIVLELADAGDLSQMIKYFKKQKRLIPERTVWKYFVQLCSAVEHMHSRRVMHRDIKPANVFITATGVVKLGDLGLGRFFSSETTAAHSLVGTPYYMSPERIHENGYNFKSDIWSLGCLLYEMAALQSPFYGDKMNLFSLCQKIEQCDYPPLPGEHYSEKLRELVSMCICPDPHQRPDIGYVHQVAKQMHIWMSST
Serine/threonine-protein kinase PLK1 (Homo sapiens), sequence (P53350 whole entry): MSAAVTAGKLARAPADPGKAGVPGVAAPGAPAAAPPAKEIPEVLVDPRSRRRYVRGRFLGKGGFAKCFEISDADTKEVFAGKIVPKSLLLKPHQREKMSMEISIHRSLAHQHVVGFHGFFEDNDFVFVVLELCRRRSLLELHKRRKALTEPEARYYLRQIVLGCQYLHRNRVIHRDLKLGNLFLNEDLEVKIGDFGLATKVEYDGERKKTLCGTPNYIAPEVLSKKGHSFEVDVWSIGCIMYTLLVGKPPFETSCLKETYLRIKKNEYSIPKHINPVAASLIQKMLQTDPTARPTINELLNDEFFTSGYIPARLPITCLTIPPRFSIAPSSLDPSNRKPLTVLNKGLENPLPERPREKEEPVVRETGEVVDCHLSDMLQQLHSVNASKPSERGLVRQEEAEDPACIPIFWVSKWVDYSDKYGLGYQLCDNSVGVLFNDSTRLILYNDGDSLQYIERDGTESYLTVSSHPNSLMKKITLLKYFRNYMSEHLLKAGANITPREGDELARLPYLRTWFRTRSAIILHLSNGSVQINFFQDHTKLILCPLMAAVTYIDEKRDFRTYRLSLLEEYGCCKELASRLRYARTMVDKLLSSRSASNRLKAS
Serine/threonine-protein kinase Nek7 (Homo sapiens), sequence (Q8TDX7 whole entry, looked up): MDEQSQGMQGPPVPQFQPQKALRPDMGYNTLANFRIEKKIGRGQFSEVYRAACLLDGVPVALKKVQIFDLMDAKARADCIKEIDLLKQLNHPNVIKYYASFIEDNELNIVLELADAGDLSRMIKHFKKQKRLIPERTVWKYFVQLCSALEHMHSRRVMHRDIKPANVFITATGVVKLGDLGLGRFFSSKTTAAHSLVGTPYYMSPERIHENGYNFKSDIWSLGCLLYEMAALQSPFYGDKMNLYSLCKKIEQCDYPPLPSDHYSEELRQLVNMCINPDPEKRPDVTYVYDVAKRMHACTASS

| Compound | inhibition [1] | inhibition [2] | inhibition [3] | inhibition [4] | inhibition [5] | inhibition [6] | inhibition [7] | inhibition [8] | inhibition [9] | inhibition [10] | inhibition [11] | inhibition [12] | inhibition [13] | inhibition [14] | inhibition [15] | inhibition [16] | inhibition [17] | inhibition [18] | inhibition [19] | inhibition [20] |
| --- | --- | --- | --- | --- | --- | --- | --- | --- | --- | --- | --- | --- | --- | --- | --- | --- | --- | --- | --- | --- |
| COc1cccc(/C=N/Nc2ncnc3c2cnn3-c2cccc(OC)c2)c1 | 6.73% | 1.81% | 3.93% | 5.68% | 3.79% | 1.07% | 2.21% | 3.9% | 8.57% | 7.75% | 11.2% | 5.9% | 5.49% | 7.19% | 7.24% | 1.81% | -0.55% | 1.79% | 6.37% | 2.39% |
| NS(=O)(=O)c1ccc(N/N=C2\C(=O)Nc3ccc(-c4cnco4)cc32)cc1 | 26.5% | 0.9% | -0.1% | 2.64% | 1.79% | 1.55% | 1.55% | 2.6% | 8.73% | 2.34% | 7.27% | 3.71% | 3.38% | 15.1% | 73.1% | -4.32% | 25.8% | 4.76% | 27.8% | -0.9% |
| O=C(Nc1n[nH]c2nc(-c3ccc(O)cc3)c(Br)cc12)C1CC1 | 12.2% | 3.52% | 11.2% | 6.4% | 9% | 3.51% | 15.2% | 13.2% | 46.3% | 13.9% | 13.2% | 6.21% | 5.59% | 10.2% | 27.1% | 18.3% | 60.9% | 3.87% | 6.92% | 5.98% |
